# A selection: hits, their analogues and other compounds. The true share with any hit is near 8.7%.
# HP1b binding inh: HP1-beta chromodomain-methylated histone interaction inhibition; Potency, µM (titrated, usually from 114 µM), for the others: at the top dose activity change, negative = inhibition, most hits filed as inhibitors; AlphaScreen HP1-beta / biotin-H3K9me3 peptide binding; P83916; hit rate 0.56% among 390,000; also: nearly all actives have a fitted effect of over 70% in size
#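 HP1-beta protein (50 nM final) preincubated 30 min at room temperature with biotinylated H3(1-18)K9me3 peptide (50 nM) in PBS pH 7.4, 0.01% Tween-20, then compound added for 30 min. AlphaScreen streptavidin donor/nickel chelate acceptor beads (10 ug/mL final), 30 min dark, luminescence read.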
# G9a block: G9a (human) methyltransferase inhibition; Q96KQ7; G9a H3K9 monomethylation, AlphaScreen, 2 h; Potency, µM (doses to about 102 µM), for the others: at the highest dose activity, negative = inhibition, usual class: inhibitors; hit rate 8.8% among 350,000; AID 504332; also: % is scaled to controls: 0 for no effect and ±100 for the full control effect; nearly all actives have a fitted effect of over 75% in size
#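 Compounds were preincubated with 20 nM G9a for 15 min, after which biotinylated H3K9 peptide (500 nM) and SAM (20 uM) started a 2 h room-temperature reaction. Monomethylated product was quantified by antibody-based AlphaScreen chemiluminescence.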
# BAZ2B block: blocks human BAZ2B; AlphaScreen BAZ2B-H3K14Ac peptide displacement; AID 504333; hit rate 4.4% among 360,000; Q9UIF8; Potency, µM (top dose mostly 114 µM), for the others: at the top dose activity change, negative = inhibition, most hits filed as inhibitors; also: % is scaled to controls: 0 for no effect and ±100 for the full control effect; nearly all actives have a fitted effect of over 60% in size
#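 Multi-concentration screen (max 110 uM) measuring displacement of acetylated histone H3 peptide from BAZ2B by AlphaScreen, using 50 nM protein, 50 nM peptide and 10 ug/mL streptavidin donor plus Ni-chelate acceptor beads.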
# 12-LOX inh: blocks human arachidonate 12S-lipoxygenase. P18054. purified 12hLO, xylenol orange hydroperoxide absorbance. Potency, µM (series often up to 108 µM), for inactives: at the top dose activity change, negative = inhibition, actives largely listed as inhibitors. hit rate 1.1% among 580,000; also: % is scaled to controls: 0 for no effect and ±100 for the full control effect
# Target sequence (P18054 whole entry, looked up): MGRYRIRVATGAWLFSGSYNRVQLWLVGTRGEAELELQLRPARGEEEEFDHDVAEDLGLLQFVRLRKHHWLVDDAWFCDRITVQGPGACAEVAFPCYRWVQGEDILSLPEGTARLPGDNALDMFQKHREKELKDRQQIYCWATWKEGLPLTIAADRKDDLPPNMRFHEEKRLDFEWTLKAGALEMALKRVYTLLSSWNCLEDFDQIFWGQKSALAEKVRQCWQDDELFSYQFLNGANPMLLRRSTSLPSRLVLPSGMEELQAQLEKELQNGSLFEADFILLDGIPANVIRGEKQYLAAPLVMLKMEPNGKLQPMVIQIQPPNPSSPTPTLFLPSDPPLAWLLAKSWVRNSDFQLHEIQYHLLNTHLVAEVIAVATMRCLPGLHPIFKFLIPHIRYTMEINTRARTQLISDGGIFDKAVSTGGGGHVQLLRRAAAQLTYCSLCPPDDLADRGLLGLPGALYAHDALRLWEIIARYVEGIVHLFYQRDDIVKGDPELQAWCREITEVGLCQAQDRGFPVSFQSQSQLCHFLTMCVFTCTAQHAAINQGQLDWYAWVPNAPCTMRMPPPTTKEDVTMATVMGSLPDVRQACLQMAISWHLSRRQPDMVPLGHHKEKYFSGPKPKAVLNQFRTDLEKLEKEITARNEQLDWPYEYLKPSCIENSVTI
#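 Hydroperoxide product was detected by ferrous iron/xylenol orange as the 573 to 405 nm absorbance ratio. Arachidonic acid at 40 uM (final) was turned over for 30 min at room temperature by 150 nM human 12hLO, pH 7.0 Hepes buffer, after 15 min compound preincubation.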
# JMJD2A Tudor inh: blocks the human JMJD2A Tudor domain. Potency, µM (series often up to 114 µM), without a hit: at the top dose activity change, negative = inhibition, actives largely listed as inhibitors. AlphaScreen JMJD2A-Tudor / H3K4me3 peptide binding. hit rate 4.4% among 390,000; also: % is scaled to controls: 0 for no effect and ±100 for the full control effect; nearly all actives have a fitted effect of over 50% in size
# Sfp inh: inhibitors of Bacillus subtilis Sfp phosphopantetheinyl transferase; Biochemical Sfp PPTase activity, qHTS; Potency, µM, for inactives: largest response in the series, negative = inhibition, usual class: inhibitors; hit rate 3.5% among 310,000;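 also: the enzyme is Sfp with the accession as filed and its product quenches rhodamine fluorescence; 0% = enzyme reaction without inhibitor and -100% = no enzyme wells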
#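 Fluorescence-quenching assay with 15 nM Sfp, 5 uM rhodamine-CoA and 12.5 uM BHQ-2-labelled ybbR peptide in pH 7.6 Hepes/MgCl2 buffer. Enzyme was pre-incubated with compound for 15 min at room temperature. Rate was taken from the 30-min fluorescence change (525/598 nm).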
# An asterisk follows results filed as active; ? = inconclusive; / = no result shown; [ ] = dose if it differs, or a comment. Calls follow the shape of the dose curve; as a rule, active = well fitted curve in the direction sought with a large enough effect; inconclusive = small, poorly fitted or top-dose-only effect, or another doubt; inactive = no such curve, though single readings can be large; an effect the other way counts as inactive or inconclusive. Potency is read from the fitted curve at half-maximal effect.
SMILES,HP1b binding inh,G9a block,BAZ2B block,12-LOX inh,JMJD2A Tudor inh,Sfp inh
O=C(c1ccc(N2CCCCC2)c([N+](=O)[O-])c1)N1CCOCC1,8%,6%[59 µM],7%,0%,-18%,12%
COc1ccc2c(-c3ccccc3)cc(SCC(=O)N3CCOC(C)C3)nc2c1 (stereo not drawn),/,/,/,5%,/,/
c1ccc(-c2nccc(-c3ccc4c(c3)OCO4)n2)cc1,160%,179%,66%,-9%,84%,-9%
Cc1c(C(=O)Nc2ccccc2[N+](=O)[O-])csc1-c1ccccc1,28µM*,25µM*,11µM*,-27%,?,1%
Cc1ccc(CN2CCCCCCNC(=O)[C@@H]3C[C@@H](C(=O)N4CCc5ccccc5C4)C[C@@H]32)o1,/,/,/,28%,/,/
CC1(C)CC(=O)C2=C(C1)OC1=C(C(=O)CC(C)(C)C1)C2c1ccccc1C(F)(F)F,/,/,/,-3%,/,/
COc1nc2ccccc2nc1N1CCC(C(=O)Nc2ccc(I)cc2)CC1,/,/,/,0%,/,/
CCCCN1C(=O)C(NC(C)=O)c2cc(Br)ccc21 (stereo not drawn),37%,2.5µM*,-8%,11%,-2%[57.1 µM],-1%
COC(=O)c1ccccc1NC(=O)C1CCCN(c2nnc(C)c3c(C)n(-c4ccccc4)nc23)C1 (stereo not drawn),41%,?,79µM*,2%,-3%,/
O=S(=O)(O)c1ccc(O)c2cc(Nc3ccccc3)ccc12,2µM*,/,/,32µM*,2.8µM*,/
O=C(NCCc1nnc2n1CCCCC2)Nc1ccccc1F,/,/,/,-23%,/,/
CCOc1ccc(C2C(C(=O)OC)=C(C)NC3=C2C(=O)c2ccccc23)cc1OC (stereo not drawn),?,?,-33%,-12%,?,/
c1cncc(CNc2ncnc3ccc(-c4cccnc4)cc23)c1,41%,1%[12.7 µM],-25%,0%,?,79µM*
C/C(=N/NS(=O)(=O)c1cccc([N+](=O)[O-])c1)c1ccc2c(c1)OCO2,20%,32µM*,-38%,1%,-5%,-7%
CCN1CCN(CCNC(=O)c2ccc(/C=C3/Sc4ccccc4N(Cc4ccccc4C)C3=O)cc2)CC1,-19%,?,?,?,-35%[11.4 µM],40µM*
COc1ccc(C(CC(=O)N2CCOCC2)c2c(OC)cc(OC)c3ccc(=O)oc23)cc1 (stereo not drawn),18%,-5%[12.7 µM],-6%,-16%,-3%,-7%
Cc1nn(CC(=O)N2CCN(C34CC5CC(CC(C5)C3)C4)CC2)c(C)c1[N+](=O)[O-],33%,25µM*,0%,-8%,5%,20%
COc1ccccc1NC(=O)C(Cc1ccc(Cl)cc1)c1nn[nH]n1 (stereo not drawn),60%,-4%[12.7 µM],8%,0%,1%,4%
CC(Cn1cncn1)NC(=O)c1cccc(S(=O)(=O)N2CCOCC2)c1 (stereo not drawn),/,/,/,-7%,/,/
CC(C)CC(c1nnnn1C(C)C)N1CCN(C(=O)c2ccco2)CC1 (stereo not drawn),11%,-15%[0.501 µM],-25%,?,-20%,/
C/C(=N\Nc1ccc(C(=O)c2c(C)cc3ccccn23)cc1[N+](=O)[O-])c1ccc(O)cc1,?,?,?,-6%,?,20µM*
CCOC(=O)c1oc2ccccc2c1CN1CCN(c2ccccc2)CC1,-17%,?,56µM*,?,79µM*,-19%
COc1cccc(CNC(=O)[C@@H]2C[C@@H](O)CN2C2CCN(C(=O)c3ccc(C)s3)CC2)c1,/,/,/,58%,/,/
Cn1cnc(C(=O)NCC(=O)N2CCCCCNC(=O)CC2c2ccccc2)c1 (stereo not drawn),/,/,/,40%,/,/
CCc1ccc2oc(=O)cc(CN3CCN(c4ccccn4)CC3)c2c1,/,/,/,-14%,/,/
O=S(=O)(Nc1nc2ccccc2nc1Nc1ccc2c(c1)OCO2)c1cccc(Cl)c1,/,/,/,-3%,/,/
CCOC(=O)c1cc(S(=O)(=O)Nc2c(C)cc(C)cc2C)[nH]n1,22%[57 µM],18µM*,?,?,-29%,/
COc1ccc2c(CNc3ccccc3C)cc(=O)oc2c1,/,/,/,2%,/,/
